# In PubChem BioAssay AID602124 (The Scripps Research Institute Molecular Screening Center, 2011):
# In all, about 1,300 compounds went through this assay and about 630 (48%) were called active. No stated cut-off is given here; in the data, active means inhibition above about 6.5%; inactive means the rest. So high a share suggests a set chosen from earlier hits. A selection follows.
# Biological target: Tyrosine-protein kinase ABL1 (Homo sapiens) + Ras and Rab interactor 1 (Homo sapiens) (UniProt P00519+Q13671)
# Assay: disruptors of human Abl and Rin1 association – biochemical, TR-FRET, confirmation (AID 602124)
# Conditions: TR-FRET Rin1-Abl binding, purified proteins; at 7.35 µM; active compounds read high
# Chain of Tyrosine-protein kinase ABL1 (Homo sapiens) + Ras and Rab interactor 1 (Homo sapiens) (P00519 whole entry, looked up): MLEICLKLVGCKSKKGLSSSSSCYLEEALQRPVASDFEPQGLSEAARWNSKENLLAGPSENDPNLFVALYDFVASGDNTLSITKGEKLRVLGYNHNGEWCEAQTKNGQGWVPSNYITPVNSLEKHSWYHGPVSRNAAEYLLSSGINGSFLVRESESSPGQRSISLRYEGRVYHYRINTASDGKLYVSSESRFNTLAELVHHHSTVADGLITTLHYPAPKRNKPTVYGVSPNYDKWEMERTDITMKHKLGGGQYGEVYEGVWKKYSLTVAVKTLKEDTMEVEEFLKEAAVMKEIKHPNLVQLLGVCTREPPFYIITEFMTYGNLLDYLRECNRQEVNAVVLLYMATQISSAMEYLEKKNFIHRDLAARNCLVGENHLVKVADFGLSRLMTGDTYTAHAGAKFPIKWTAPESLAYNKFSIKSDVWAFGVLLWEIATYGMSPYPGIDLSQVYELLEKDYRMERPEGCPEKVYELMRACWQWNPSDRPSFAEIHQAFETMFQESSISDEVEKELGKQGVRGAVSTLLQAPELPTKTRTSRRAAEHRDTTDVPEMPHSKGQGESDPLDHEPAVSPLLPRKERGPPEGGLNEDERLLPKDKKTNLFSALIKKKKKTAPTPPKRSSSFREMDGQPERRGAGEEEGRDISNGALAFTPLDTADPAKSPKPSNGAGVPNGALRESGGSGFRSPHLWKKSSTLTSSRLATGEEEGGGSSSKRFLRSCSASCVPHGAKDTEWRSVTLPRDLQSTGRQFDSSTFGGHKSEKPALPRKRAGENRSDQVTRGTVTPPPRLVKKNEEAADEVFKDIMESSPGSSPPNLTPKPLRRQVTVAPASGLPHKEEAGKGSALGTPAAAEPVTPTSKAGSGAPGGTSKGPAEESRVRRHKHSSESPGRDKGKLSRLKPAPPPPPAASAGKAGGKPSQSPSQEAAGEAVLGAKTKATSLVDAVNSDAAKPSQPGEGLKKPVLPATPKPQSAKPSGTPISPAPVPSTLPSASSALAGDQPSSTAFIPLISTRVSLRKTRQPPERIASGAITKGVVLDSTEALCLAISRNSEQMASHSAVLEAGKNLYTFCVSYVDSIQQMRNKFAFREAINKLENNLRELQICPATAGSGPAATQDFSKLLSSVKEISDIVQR
# Chain of Tyrosine-protein kinase ABL1 (Homo sapiens) + Ras and Rab interactor 1 (Homo sapiens) (Q13671 whole entry, looked up): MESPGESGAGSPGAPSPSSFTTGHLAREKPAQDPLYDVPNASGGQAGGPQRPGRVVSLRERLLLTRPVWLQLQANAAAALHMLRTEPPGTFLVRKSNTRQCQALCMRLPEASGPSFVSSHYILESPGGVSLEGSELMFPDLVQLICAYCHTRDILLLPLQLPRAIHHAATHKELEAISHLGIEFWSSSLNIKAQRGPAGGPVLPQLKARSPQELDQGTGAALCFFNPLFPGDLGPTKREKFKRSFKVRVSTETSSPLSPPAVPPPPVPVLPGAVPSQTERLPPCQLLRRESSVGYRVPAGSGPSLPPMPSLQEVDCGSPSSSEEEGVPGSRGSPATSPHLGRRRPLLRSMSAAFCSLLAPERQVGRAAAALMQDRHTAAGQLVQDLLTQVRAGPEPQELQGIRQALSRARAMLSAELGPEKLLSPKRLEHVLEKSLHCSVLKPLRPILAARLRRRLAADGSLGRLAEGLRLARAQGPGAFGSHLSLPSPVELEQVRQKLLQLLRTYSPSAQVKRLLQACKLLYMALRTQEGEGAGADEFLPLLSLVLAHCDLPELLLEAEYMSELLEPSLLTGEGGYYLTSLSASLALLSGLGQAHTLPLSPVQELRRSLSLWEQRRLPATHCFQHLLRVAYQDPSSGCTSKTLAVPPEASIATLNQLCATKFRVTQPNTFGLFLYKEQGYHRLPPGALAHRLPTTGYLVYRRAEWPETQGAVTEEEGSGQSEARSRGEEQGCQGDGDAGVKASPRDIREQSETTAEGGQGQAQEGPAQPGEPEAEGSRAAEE
row,Compound,inhibition
1,CCOc1ccc(CNC(=O)C2CCCN(c3nnc(C)c4c(C)n(-c5ccccc5)nc34)C2)cc1 (stereo not given),12.6% (active)
2,O=C(Nc1ccc(S(=O)(=O)Nc2ncccn2)cc1)c1cncc(Br)c1,1.84% (inactive)
3,CN(CC(=O)Nc1ccc(F)cc1)CC(=O)Nc1ccc(Cl)c(S(=O)(=O)N2CCOCC2)c1,0.32% (inactive)
4,NC1=CC(=O)C(=O)c2cccnc21,19.5% (active)
5,CCOC(=O)CN(C(=O)COc1nc(C)cc(C)c1C#N)c1ccc(Cl)cc1,0.28% (inactive)
6,CN(C(=O)c1ccc(NC(=O)Cc2cccc(NC(=O)C3CCN(C(=O)c4ccccc4)CC3)c2)cc1)C1CC1,26% (active)
7,C#CCOCCOCCOCCNc1nc(N2CCN(C(=O)C(Cc3ccc(O)cc3)n3cc(C(N)CC(C)C)nn3)CC2)nc(N2CCN(C(=O)C(Cc3ccc(O)cc3)n3cc(C(N)C(C)CC)nn3)CC2)n1 (stereo not given),13.9% (active)
8,CCOc1ccc(S(=O)(=O)N2CCCCC2)cc1NC(=O)CN1CCCC1c1cccs1 (stereo not given),0.05% (inactive)
9,Cc1ccc(C(NC(=O)C2CCN(CCOc3ccc(Cl)cc3Cl)CC2)c2ccccn2)cc1 (stereo not given),0.23% (inactive)
10,CCOc1ccc(-n2c(SCC(=O)NC3CCS(=O)(=O)C3)nnc2-c2cccnc2)cc1 (stereo not given),3.68% (inactive)
11,Cc1c(CC(=O)N2CCN(C(=O)C3COc4ccccc4O3)CC2)c(=O)oc2c(O)c(O)ccc12 (stereo not given),8.45% (active)
12,O=C(Nc1ccc(OC(F)(F)F)cc1)c1ccc2c(c1)no[n+]2[O-],-0.65% (inactive)
13,CCOC(=O)N1CCN(C(=O)C2CCN(c3ncnc4c3sc3cccc(F)c34)CC2)CC1,28.5% (active)
14,CC(CCO)Nc1nc2c([nH]1)c(=O)n(C)c(=O)n2C (stereo not given),1.44% (inactive)
15,Cc1cccc(N(C)C(=O)CN2C(=O)COc3ccc(S(=O)(=O)N4CCCCCC4)cc32)c1,7.15% (active)
16,CCCn1c(N)c(C(=O)CSc2nnc(-c3cccnc3)n2-c2ccc(C)cc2C)c(=O)[nH]c1=O,13.8% (active)
17,O=C(CC1SCCNC1=O)Nc1ccc(Cl)cc1 (stereo not given),12.1% (active)
18,O=c1cc(CO)oc(CN2CCC(Cc3ccccc3)CC2)c1O,-3.76% (inactive)
19,COCCNC(=O)Nc1ccc2nc(-c3ccco3)c(-c3ccco3)nc2c1,5.72% (inactive)
20,Cc1nn(-c2ncc(C(F)(F)F)cc2Cl)c(=O)n1-c1ccccc1,-0.89% (inactive)
21,CN(C)c1ccc(N/C=C/C(=O)C(F)(F)F)cc1,-4.29% (inactive)
22,Cc1ccc(-n2c(SCC(=O)NCc3ccc4c(c3)OCO4)nnc2-c2cccnc2)c(C)c1,12.5% (active)
23,C=CCn1cc(C(=O)NCc2ccc(Cl)cc2)c(=O)c2cc(S(=O)(=O)N(CC)CC)ccc21,0.48% (inactive)
24,COc1cc(C(=S)N2CCOCC2)ccc1O,-2.83% (inactive)
25,O=c1ccc2c(-c3ccccc3S(=O)(=O)O)c3ccc(O)c(O)c3oc-2c1O,67% (active)
26,CSc1ncnc2c1ncn2CC(=O)C1CCC2C3CCC4=CC(=O)CCC4(C)C3CCC12C (stereo not given),11.9% (active)
27,CC(C)CNS(=O)(=O)c1ccc(C(=O)Nc2ccc3c(c2)OCO3)cc1,-0.58% (inactive)
28,Cc1ccccc1CN1C[C@@H]2C[C@@H](c3ccc4nsnc4c3)N3CCC[C@@]23C1=O,22% (active)

row,Compound,inhibition
1,CC(OC(=O)c1ccccc1NCCO)C(=O)Nc1ccnn1C(C)C (stereo not given),53.2% (active)
2,CC(=O)Nc1ccc(CN2CCC(Oc3ccc(C(=O)N4CCCC4)cc3)CC2)cc1,3.99% (inactive)
3,O=C(c1cn(-c2ccccc2)nc1-c1cc2ccccc2oc1=O)N1CCOCC1,-4.12% (inactive)
4,CN(Cc1c(F)cccc1Cl)C(=O)CNC(=O)c1ccc2c(c1)OCO2,45.8% (active)
5,OC[C@@H]1CN(Cc2ccc(Cl)cc2)C[C@H](n2cnc3c(NCc4ccncc4)ncnc32)O1,2.98% (inactive)
6,C[C@@H]1CN([C@H](C)CO)S(=O)(=O)c2ccc(C#C[C@@H](C)O)cc2O[C@@H]1CN(C)Cc1ccc(-c2ccccc2)cc1,32.5% (active)
7,NS(=O)(=O)c1ccc(CCNC(=O)Nc2ccc(Cl)cc2)cc1,-1.53% (inactive)
8,O=C(COc1ccc(S(=O)(=O)NCCc2ccccc2)cc1)N1CCCC1,-1.2% (inactive)
9,O=C(CNCc1ccco1)Nc1cc(S(=O)(=O)N2CCOCC2)ccc1N1CCCC1,-1.42% (inactive)
10,CCc1cc2c(N3CCN(c4nnc(CC)s4)CC3)ncnc2s1,4.08% (inactive)
11,CC(=O)NC(c1cccs1)c1cc(Br)c2cccnc2c1O (stereo not given),15.9% (active)
12,CCc1ccc(CN(C)C(C)C(=O)Nc2ccc(S(=O)(=O)N3CCCC3)cc2)cc1 (stereo not given),-1.11% (inactive)
13,Nc1nc2n(n1)C(c1ccco1)CC(c1ccc(Cl)c(Cl)c1)N2 (stereo not given),0.66% (inactive)
14,C=C1c2c(Cl)ccc(O)c2C(O)=C2C(=O)[C@]3(O)C(O)=C(C(N)=O)C(=O)[C@@H](N(C)C)[C@@H]3[C@@H](O)C12 (stereo not given in full),13.9% (active)
15,CCOC(=O)N1CCN(C(=O)C2CCCN(c3ncnc4c3sc3cccc(F)c34)C2)CC1 (stereo not given),9.09% (active)
16,Cc1cc(NC(=O)CSCC(=O)NC(C)c2ccccc2)no1 (stereo not given),0.39% (inactive)
17,COC(=O)c1ccc(COC(=O)C2CCN(S(=O)(=O)c3c(Cl)cccc3Cl)CC2)o1,16.6% (active)
18,Cc1cc2ccccc2n1CCNC(=O)COc1ccc2ccccc2c1,0.15% (inactive)
19,CCOC(=O)N1CCC(c2cc(=O)n(-c3ccccc3)[nH]2)CC1,-2.37% (inactive)
20,Nc1cc(=O)c2[nH]cnc2[nH]1,18.1% (active)
21,COc1ccc(CNC(=O)c2cc(C(=O)C3CC3)c[nH]2)cc1,1.47% (inactive)
22,Cc1ccccc1C(=O)N1CCC(C(=O)Nc2ccc(S(=O)(=O)N(C)C(C)C)cc2)CC1,9.43% (active)
23,C=CCn1c2ccccc2c2nnc(SCc3[nH]c(=O)[nH]c3C(=O)CCCCC(=O)OCC)nc21,71.5% (active)
24,Oc1c(CN2CCN(c3ccc(F)cc3)CC2)cc(Cl)c2cccnc12,-0.1% (inactive)
25,O=C(NNc1c2ccccc2nc2ccccc12)c1cc2ccccc2cc1O,1.57% (inactive)
26,Oc1cccc2cc(-c3ccncc3)cnc12,20.6% (active)
27,O=c1c2c(nc3n1CCCCC3)sc1c(O)cccc12,14.5% (active)
